Measurements: ChEMBL document CHEMBL4513216, “Probing the Open Global Health Chemical Diversity Library for Multistage-Active Starting Points for Next-Generation Antimalarials” (ACS Infect Dis, 2020)
About 2,100 (3.2%) of roughly 65,000 compounds showed an effect of 50% or more. The median lay at about -52%. This is one part of a sample in which strong results are shown more often than they occur.

Each compound was assayed on Plasmodium falciparum (assay: Screen against P. falciparum Asexual Blood Stage (ABS), at 5uM). Conditions: tested at 5 uM.
Format: functional, Dd2
`c1ccc(NC[C@@H]2CCC[C@@H]3CN(c4ncccn4)C[C@@H]32)nc1` was tested, and the INHIBITION was 72.9%.
Work on `Cc1cccc(CN2CC[C@H]3C[C@H](C)O[C@@H]3C2)n1` yielded an INHIBITION of -37.4%.
Work on `Cc1ncsc1CN1C[C@@H](OCc2ccccn2)[C@H]2OCCC[C@H]21` yielded an INHIBITION of -244%.
`CCc1noc(CN(C)CCC(=O)Nc2ccc(C#N)c(Cl)c2)n1` gave an INHIBITION of 11.3%.
For `O=C(NCc1cccnc1)[C@H]1CN2CCC1C[C@@H]2Cn1cc(CO)nn1` (stereo partly specified), the INHIBITION was -46.1%.
In the case of `CC(C)OCCNC1(c2ccc(F)cc2)CCOCC1`, the INHIBITION is reported as 34.8%.
`CCOC[C@H]1CC[C@H]2[C@H](CCN2Cc2c(C)noc2C)O1` gave an INHIBITION of -13.8%.
`Cc1cc(N2CCC(O)(CN(C)C)C2)c2cc3c(cc2n1)OCO3` (stereo unspecified) gave an INHIBITION of 89.9%.
In the case of `Cn1nc(CN2CCCCC(N)C2)c2c(Cl)cccc21` (stereo unspecified), the INHIBITION is reported as 66.2%.
With `Cc1ccc(C(=O)N[C@H]2CN(CCO)C[C@@H]2C2CC2)cc1Cl` the INHIBITION was 52.2%.
`Cn1cc(CN2CCC[C@]3(C[C@H](Oc4ccccn4)CO3)C2)cn1` showed an INHIBITION of -23.8%.
`O=S(=O)(NCC(c1ccsc1)N1CCCCCC1)c1cccs1` (stereo unspecified) gave an INHIBITION of 85.5%.
With `Cc1noc(C)c1CN1C[C@@H]2CC(F)(F)C[C@@H]2C1` the INHIBITION was -59.4%.
Work on `Cc1csc(C2(NCC(O)COC(C)C)CCCC2)n1` (stereo unspecified) yielded an INHIBITION of -14.1%.
In the case of `Fc1ccc(COCC2CCN(Cc3ccccn3)CC2)cc1`, the INHIBITION is reported as 78.8%.
`Fc1ccccc1CC1CCN(Cc2ccccn2)CC1` was tested, and the INHIBITION was 70.4%.
`c1cncc(COC[C@H]2CC[C@H]3[C@H](CCN3Cc3nccs3)O2)c1` gave an INHIBITION of -35.5%.
`Clc1cccc(CNC2CCN(CCc3ccncc3)CC2)c1` gave an INHIBITION of 92.3%.
`O=C(c1cnccn1)N1CCN2C[C@H](Oc3cccnc3)C[C@H]2C1` was tested, and the INHIBITION was -106%.
Work on `c1ccc(CN2C[C@H]3CCC[C@@]3(COCC3CCOCC3)C2)nc1` yielded an INHIBITION of -45.1%.
For `O=C1CC2(CCN(CC3CC3)C2)CN1c1cccnc1` (stereo unspecified), the INHIBITION was -58.5%.
Work on `Cc1n[nH]c2c1C(c1ccc(Cl)cc1)SCC(=O)N2` (stereo unspecified) yielded an INHIBITION of -12.6%.
`Fc1cccc(N2CCCC3(C2)CN(c2ncccn2)CCO3)c1` (stereo unspecified) gave an INHIBITION of 70.6%.
`Cn1cc(C(=O)N2CC[C@@H]3[C@@H]2CCN3Cc2ccncc2)cn1` was tested, and the INHIBITION was -137%.
`Cc1ccc(-c2nc(CNC(C)CCO)[nH]c2-c2ccccn2)cc1` (stereo unspecified) showed an INHIBITION of 86%.
With `Cc1ccc(C(=O)N2CC[C@H]3[C@H]2CCN3CC2CCOCC2)cn1` the INHIBITION was -131%.
For `Cc1cnn(CCCNCc2csc(COc3ccccc3)n2)c1`, the INHIBITION was 70.9%.
For `Cc1ncsc1CN1CCO[C@H]2[C@H](Oc3ccccn3)CC[C@@H]21`, the INHIBITION was -24.4%.
`Cc1nc(CN2CCCCC2Cn2cccn2)nc2ccccc12` (stereo unspecified) was tested, and the INHIBITION was 70.4%.
In the case of `Fc1cccc(O[C@@H]2C[C@H]3CN(Cc4ccncc4)CCN3C2)c1`, the INHIBITION is reported as -111%.
In the case of `CO[C@H]1CCN(S(=O)(=O)c2cccnc2)[C@@H]2CN(CC3CC3)C[C@H]12`, the INHIBITION is reported as 31%.
`NCC1(c2cccc(C(F)(F)F)c2)CCCC1` gave an INHIBITION of 32.6%.
Compound `Cc1cc(CN2C[C@H]3CCC[C@@]3(COCC3CCOCC3)C2)no1` has an INHIBITION of -91.9%.
`CNc1cc(C)nc(N2C[C@H](C3CC3)[C@@H](N)C2)n1` gave an INHIBITION of 88.3%.
Work on `OCCN1CCOC2(CCCN(c3ncc(F)cn3)C2)C1` (stereo unspecified) yielded an INHIBITION of 11%.
Compound `COc1cc(N2CC[C@@H]3[C@@H](CC2)OCCN3CC2CC2)ncn1` has an INHIBITION of -53.8%.
`Cc1cccc(Cc2cc(C)nc(C3CCCNC3)c2)c1` (stereo unspecified) gave an INHIBITION of 80.1%.
Work on `CSc1ccccc1C(=O)C1CCCN(Cc2cc(C(C)C)[nH]n2)C1` (stereo unspecified) yielded an INHIBITION of -93.2%.
For `OCCCN1CCc2[nH]nc(C(c3ccccc3)c3ccccc3)c2C1`, the INHIBITION was 73%.
In the case of `O=C(O)[C@@H]1CN(CC2CCC2)C[C@H]1c1ccc(F)cc1`, the INHIBITION is reported as -73.4%.
Work on `O=C(c1cccc(F)c1)N1C[C@H]2CN(Cc3ccccn3)C[C@H]2C1` yielded an INHIBITION of 0.82%.
In the case of `O=C(N[C@@H]1CN[C@@H]2CCCO[C@@H]21)c1cscn1`, the INHIBITION is reported as 14%.
`COc1cc(Oc2ncccc2C(F)(F)F)ccc1CN1CCCC1` was tested, and the INHIBITION was 79.4%.
In the case of `Cc1cccc2cc(CN3CCCN4CCC[C@H]4C3)c(=O)[nH]c12`, the INHIBITION is reported as -45.3%.
`Cc1nc(N2C[C@H]3CNC[C@H]3C2)c2sccc2n1` was tested, and the INHIBITION was -54.7%.
`CN1CCN(C(=O)Cc2csc(-c3ccsc3)n2)C(c2ccccc2)C1` (stereo unspecified) showed an INHIBITION of -7.38%.
Work on `CN1CCN(Cc2ccncc2)Cc2cccnc21` yielded an INHIBITION of -190%.
Compound `CN(Cc1cc(C2CC2)on1)C(=O)CN1CC(c2ccccc2)CC1=O` (stereo unspecified) has an INHIBITION of -67.9%.
Compound `Cc1cc(C)nc(C2CCCNC2)n1` (stereo unspecified) has an INHIBITION of -66.3%.
In the case of `COCC1CC2(CCN(Cc3ccccn3)CC2)CN1C(C)C` (stereo unspecified), the INHIBITION is reported as 9.58%.
Compound `Cc1noc(C)c1CN1CC[C@H]2C[C@H](c3nccs3)O[C@@H]2C1` has an INHIBITION of -8.14%.
In the case of `O=C1CCCN1CCN1CC=C(c2cnn(C3CCS(=O)(=O)C3)c2)CC1` (stereo unspecified), the INHIBITION is reported as -88.6%.
`Cc1cc(Cc2ccccc2C)cc(C2CCCNC2)n1` (stereo unspecified) gave an INHIBITION of 78.9%.
`O[C@@]1(c2ccccn2)CC[C@H]2CN(Cc3ccccn3)C[C@H]21` gave an INHIBITION of -89.9%.
With `CNC(=O)[C@H]1C[C@@H]2CN(Cc3cccnc3OC)C[C@@H]2N1C(C)=O` the INHIBITION was 38.2%.
`c1cnc(NC[C@@H]2CCC[C@@H]3CN(Cc4cc[nH]n4)C[C@@H]32)nc1` gave an INHIBITION of -16.9%.
`FC(F)(F)c1nc(C2CCCNC2)no1` (stereo unspecified) was tested, and the INHIBITION was -15.6%.
With `CNC(=O)c1ccc2c(c1)C1(CCN(CC3CC3)CC1)C(=O)N2` the INHIBITION was -44.8%.
With `O=S(=O)(Cc1ccccc1Cl)NCCCN1CCCC1` the INHIBITION was 79.2%.
`c1cc(NC2CC3(CCN(Cc4cscn4)C3)C2)ncn1` (stereo unspecified) showed an INHIBITION of -13.3%.
In the case of `Cc1nc(NCCC23CCCN2CCC3)cc(C2CCCNC2)n1` (stereo unspecified), the INHIBITION is reported as -29.1%.
